# In PubChem BioAssay AID1852 (Sanford-Burnham Center for Chemical Genomics, 2009):
# Screen size: about 2,500 compounds; about 1,100 (44%) were called active. So high a share suggests a set chosen from earlier hits. The list shows a part of the results. Values without a mark were called inactive.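 Rule for the calls: active = inhibition above 50% at 4 µM in the single-point screen; inactive = inhibition of 50% or less.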
# Assay: blockers of TNF-a NF-kB luciferase induction – cell-based, HEK293T NF-kB-Luc, luminescence, selectivity assay for NOD1/NOD2 signaling inhibitor project, primary screen (AID 1852)
# Settings: TNF-a induced, 14 h, at 4 µM, stronger effect = higher value
row,SMILES,inhibition
1,O=C(NNC(=O)c1cc(-c2ccccc2)nn1-c1ccccc1)c1ccccc1,11.9%
2,CCOc1ccc(/C=N/NC(=O)C(O)c2ccccc2)c(O)c1 (stereo not drawn),45.4%
3,Cc1ccc2[nH]c3c(N4CCN(Cc5ccccc5)CC4)ncnc3c2c1,76.9% (active)
4,CC(Oc1ccc(Br)cc1)c1nc2c3ccccc3nc(=S)n2[nH]1 (stereo not drawn),101% (active)
5,Cc1ccc(NC(=O)O/N=C/c2c(C)nn(C(C)(C)C)c2C)cc1Cl,90.2% (active)
6,CC1CN(C(=O)/C=C/c2ccc([N+](=O)[O-])s2)CC(C)O1 (stereo not drawn),41%
7,Cc1nc(N2CCN(c3ccccn3)CC2)c2c(C)c(C(=O)N3CCN(c4ccccc4F)CC3)sc2n1,-27.6%
8,CC(=O)c1c(O)c(C)c(O)c2c1OC1=CC(=O)C(C(C)=O)C(=O)[C@@]12C (stereo partly drawn),80.3% (active)
9,COc1ccc(-c2cc(C)no2)cc1S(=O)(=O)N1CCN(c2ccc([N+](=O)[O-])cc2)CC1,44.5%
10,CCC1CCCCN1S(=O)(=O)c1ccc(C(=O)Nc2nnc(-c3ccccc3Cl)o2)cc1 (stereo not drawn),70.3% (active)
11,CCC1C/C(=C\c2cc(OC)c(OC)cc2OC)C(=O)/C(=C/c2cc(OC)c(OC)cc2OC)C1 (stereo not drawn),36.6%
12,Cc1ccc(S(=O)(=O)Nc2ccccc2C(=O)Nc2nc(-c3ccc(F)cc3)cs2)cc1,79.9% (active)
13,CC1CC(C)CN(C(=O)/C=C/c2ccc([N+](=O)[O-])s2)C1 (stereo not drawn),60.4% (active)
14,Cc1ccc(S(=O)(=O)Nc2ccccc2-c2ccccc2NS(=O)(=O)c2ccc(C)cc2)cc1,-1.3%
15,COc1ccc(C(=O)N/N=C(\C)c2ccccn2)cc1OC,106% (active)
16,Cc1c(C#N)c(NC(=O)CCl)n(Cc2cccs2)c1C,101% (active)
17,C=C1C(=O)O[C@@H]2C[C@@H](C)[C@@H]3C=CC(=O)[C@@]3(C)[C@@H](OC(C)=O)[C@H]12,101% (active)
18,COc1ccc(C(=O)Nc2ccccc2C(=O)N/N=C/c2ccccn2)cc1OC,102% (active)
19,CN1/C(=C\C=[N+](C)c2ccccc2)C(C)(C)c2ccccc21,49.5%
20,COc1ccc(-n2cc(-c3ccccc3)c3c(N4CCOCC4)ncnc32)cc1,12.7%

row,SMILES,inhibition
1,CCOc1ccc(NC(=O)c2ccccc2NS(=O)(=O)c2ccc(F)cc2)c([N+](=O)[O-])c1,11.5%
2,CC(=O)c1cccc(NS(=O)(=O)c2ccc(-c3cnc(C4CC4)o3)cc2)c1,66.3% (active)
3,COc1cc(CNc2ccc3[nH]c(=O)[nH]c3c2)cc(Br)c1OCc1ccccc1F,61% (active)
4,Cc1ccc(-n2c(C)c([N+](=O)[O-])c3ccc(O)cc32)cc1,40.4%
5,COc1cc(/C=N\NC(=O)c2ccc(-c3ccccc3)cc2)cc(Br)c1O,43%
6,Cc1c(C(=O)N/N=C/c2c(O)ccc3ccccc23)nnn1-c1nonc1N,89% (active)
7,O=C(N/N=C/c1ccccn1)c1cc(-c2ccc(Br)cc2)nc2ccccc12,105% (active)
8,O=[N+]([O-])c1cc(Br)c(O)c(/C=N/Nc2nc3ccccc3s2)c1,79.2% (active)
9,COc1ccc(CNC(=O)c2ccc3ccccc3n2)cc1OC,38%
10,O=S(=O)(c1ccc2c(c1)OCCO2)N1CCN(c2ncnc3sccc23)CC1,53.4% (active)
11,NC(=S)n1[nH]c(-c2ccc([N+](=O)[O-])cc2)c(N=Nc2cccc([N+](=O)[O-])c2)c1=O,86.6% (active)
12,Cc1oc2c(C)c3oc(=O)c(CCC(=O)O)c(C)c3cc2c1-c1ccccc1,47%
13,Cc1cc(C)nc(N/N=C/c2c[nH]c3ccccc23)n1,29%
14,CCC(C)N(CC(=O)Nc1cccc(C)c1C)C(=O)CCl (stereo not drawn),85.8% (active)
15,O=C(Nc1ccc(CN2CCOCC2)cc1)c1ccc(-c2ccc(Cl)cc2Cl)o1,44.2%
16,O=C(/C=C/c1ccc([N+](=O)[O-])s1)N1CCN(c2ccccc2)CC1,10.5%
17,FC(F)(F)c1cnc(NNC(=S)Nc2ccccc2Cl)c(Cl)c1,-6.8%
18,CCOC(=O)c1sc(NC(=O)CSc2n[nH]c(-c3ccccc3)n2)c(C#N)c1C,38.1%
19,Cc1ccc(C)c(NC(=O)CSc2nc3nc(-c4cccs4)cc(C(F)(F)F)c3c(=O)[nH]2)c1,86.9% (active)
20,Nc1ncnc(Nc2ccccn2)c1[N+](=O)[O-],22.8%

row,SMILES,inhibition
1,Nc1ncc([N+](=O)[O-])c(N2CCCCCC2)n1,86.3% (active)
2,COc1ccc(C)cc1S(=O)(=O)N(CC(=O)Nc1cccc([N+](=O)[O-])c1)c1ccc(C)cc1,16.5%
3,C=CC[n+]1c(-c2ccc(Cl)cc2Cl)csc1Nc1ccc(NC(C)=O)cc1,64% (active)
4,O=C(Nc1nc(-c2ccc3c(c2)OCO3)cs1)c1ccncc1,34.9%
5,Cn1nccc1C(=O)NC1CCCc2c1cnn2-c1ccccc1F (stereo not drawn),51.8% (active)
6,CCOC(=O)C1=C(c2ccc(OC)cc2)C(=O)c2ccccc2C1=O,108% (active)
7,Cc1ccc(C)c(-n2c3nc(=O)[nH]c(=O)c-3cc3cc([N+](=O)[O-])ccc32)c1,58.5% (active)
8,O=C(COc1nsnc1N1CCOCC1)Nc1ccc(Br)cc1,4.1%
9,CN(Cc1ccc(F)cc1)S(=O)(=O)c1nnc(NC(=O)c2ccccc2)s1,21%
10,C/C(=N\NC(=O)C1COc2ccccc2O1)c1ccccn1 (stereo not drawn),83.2% (active)
11,CC1CCCC(NC(=O)NC(=O)CCl)C1C (stereo not drawn),69.1% (active)
12,COc1cccc(/C=N/NC(=O)c2cc3c(OC)ccc(OC)c3[nH]2)c1O,48.6%
13,O=C(Nc1ccc(Cl)cc1)c1ccc(CN2CCc3ccccc3C2)cc1,23.1%
14,O=c1c2cc([N+](=O)[O-])ccc2nc(CN2CCN(c3ccccn3)CC2)n1-c1ccccc1F,2.4%
15,COc1ccc(-c2csc3ncnc(NCCCO)c23)cc1,60.7% (active)
16,Cc1ccc(C)c(SCC(=O)OC/C(O)=C(\C#N)c2nc3ccccc3[nH]2)c1,52.5% (active)
17,O=C(CCCN1C(=O)/C(=C/c2ccccc2Cl)SC1=S)NNC(=O)c1ccncc1,87% (active)
18,Cc1c(OCC(=O)N2CCN(c3ccccc3)CC2)ccc2c3c(c(=O)oc12)CCCC3,14.2%
